A short description of assay [1]: qHTS Assay for Lipid Storage Modulators (AID 1519). Conditions: Drosophila S3 cells, BODIPY lipid droplet/cell ratio, laser cytometry; measured here: lipid channel max response; cells loaded with oleic acid. Summed up: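 Cells seeded at 5,000 per well were treated with compounds over a concentration series and loaded with oleic acid (400 uM, as added). Lipid droplet fluorescence (488 nm excitation, 500-530 nm channel) was read by laser-scanning cytometry and normalized to 20 uM Triacsin C.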
On the technique in general: Quantitative high-throughput screening tests each substance at several concentrations.

The target in assay [2] is DNA repair nuclease/redox regulator APEX1 (Homo sapiens) (UniProt P27695). As to the kind of experiment: qHTS Validation Assay for Inhibitors of the Human Apurinic/apyrimidinic Endonuclease 1 (APE1) (AID 1705;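 note: TAMRA fluorescence gain over two minutes as APE1 cuts a quenched THF abasic duplex; series mostly up to about 57 µM; % is set by controls: 0 for no effect and ±100 for the full control effect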). Summed up:
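qHTS, 1536-well. APE1 + cpd 15 min RT → 50 nM TAMRA/BHQ-2 THF-abasic dsDNA substrate → kinetic fluorescence, 3 reads/60 s; delta(read3−read1) = reaction progress. No-enzyme buffer = negative control.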

Assay [3] is described as follows: Counterscreen for APE1 Inhibitors: Fluorescent Dye Displacement Validation Assay (AID 1707).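 Note: plate controls were ThO with dsDNA and no compound for no effect and ThO without dsDNA for full effect.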 The essentials: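 Compounds are scored by their ability to displace Thiazole Orange (250 nM) from a 50 nM TAMRA-tagged duplex bearing a tetrahydrofuran abasic site. Buffer is 50 mM Tris-HCl pH7.5, 50mM NaCl, 2 mM MgCl2, 0.01% Tween-20.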
Assay [4] deals with Endonuclease 4 (Escherichia coli (strain K12)) (UniProt P0A6C1). As to the kind of experiment: Counterscreen for APE1 Inhibitors: qHTS Validation Assay for Inhibitors of Endonuclease IV (AID 1708). Note: % is set by controls: 0 for no effect and ±100 for the full control effect. The essentials: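 2 nM enzyme was preincubated with compounds for 15 min at room temperature in 50 mM Tris-HCl pH 7.5, 50 mM NaCl, 2 mM MgCl2, 1 mM DTT, 0.01% Tween-20. 50 nM THF-abasic TAMRA/BHQ-2 duplex substrate started the reaction.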
For orientation: The purpose of a counterscreen is to sort out artefacts and off-target activity.

The nature of assay [5]: qHTS for differential inhibitors of proliferation of Plasmodium falciparum line 7G8 (AID 1815).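 Note: parasite growth measured after three days of incubation; plate controls were vehicle wells for no effect and reference inhibitor wells for full effect.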
Assay [6] can be described thus: qHTS for differential inhibitors of proliferation of Plasmodium falciparum line GB4 (AID 1816).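 Note: parasite growth measured after 72 h incubation; 0% = vehicle DMSO and -100% = reference inhibitor.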 Conditions: Potency: Plasmodium falciparum GB4 proliferation inhibition.
Assay [7] in a line: qHTS for differential inhibitors of proliferation of Plasmodium falciparum line D10 (AID 1877).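 Note: parasites grown with compound for 72 h before DNA staining; plate controls were vehicle wells for no effect and reference inhibitor wells for full effect.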
A short description of assay [8]: qHTS for differential inhibitors of proliferation of Plasmodium falciparum line Dd2 (AID 1882).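 Note: series mostly up to about 29 µM; compound exposure of 72 h on infected erythrocytes; plate controls were DMSO vehicle for no effect and 0.29 µM artemisinin for full effect; nearly all actives have a fitted effect of over 65% in size.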 Conditions: Potency: Plasmodium falciparum Dd2 proliferation inhibition. Summed up: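 SYBR Green I DNA fluorescence read-out, ex 485/em 535 nm. Signals were normalized to 0.29 uM artemisinin and DMSO wells, then corrected using vehicle-only plates flanking each stack. Parasite growth ran 72 h in erythrocytes before lysis.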

In assay [9] the target is ATP-dependent DNA helicase Q1 (Homo sapiens) (UniProt P46063). Description: qHTS Validation Assay for Inhibitors of RecQ-Like Dna Helicase 1 (RECQ1) (AID 2353).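 Note: plate controls were DMSO vehicle for no effect and enzyme-free control for full effect.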 Summed up: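 50 nM RECQ1T1 preincubated 15 min with compound in Tris pH 8.0 buffer with MgCl2, DTT, Tween-20 and 2.5 ug/ml poly(dI-dC); started with 200 nM TAMRA/BHQ-2 forked duplex and 2 mM ATP. Unwinding read as fluorescence (525/598 nm), two reads 2 h apart.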

Assay [10] can be described thus: Validation screen for small molecules that induce DNA re-replication in MCF 10A normal breast cells (AID 463097). Note: 0% is about no effect; nearly all actives have a fitted effect of over 60% in size. The essentials: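 Image-based qHTS: normal breast cells are incubated with compound for 48 hr, stained with Hoechst, and scanned for total nuclear fluorescence. Compounds raising the fraction of nuclei with elevated DNA content count as re-replication inducers.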

A short description of assay [11]: Quantitative high throughput screen for delayed death inhibitors of the malarial parasite plastid, 96 hour incubation (AID 488745). Note: series mostly up to about 29 µM; % is set by controls: 0 for no effect and ±100 for the full control effect; nearly all actives have a fitted effect of over 70% in size. The essentials: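 P. falciparum carrying an integrated firefly luciferase reporter, grown in erythrocytes (2% hematocrit, 0.1% parasitemia final) in RPMI 1640/0.5% Albumax, was exposed to compound for 96 h (two generations) at 37 C, 5% CO2. Luminescence decrease indicated growth inhibition.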

The nature of assay [12]: Quantitative high throughput screen for delayed death inhibitors of the malarial parasite plastid, 48 hour incubation (AID 488752). Note: % is set by controls: 0 for no effect and ±100 for the full control effect; nearly all actives have a fitted effect of over 65% in size. The essentials:
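Erythrocytes infected with P. falciparum carrying an integrated firefly luciferase reporter (2% hematocrit, 0.1% parasitemia final) were exposed to compounds in RPMI 1640/0.5% Albumax for 48 h at 37 C, 5% CO2. Growth inhibition was scored as reduced luminescence.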

The target in assay [13] is M-phase phosphoprotein 8 (Homo sapiens) (UniProt Q99549). Description: qHTS Validation Assay for Inhibitors for MPP8 Chromodomain Interactions with Methylated Histone Tails (AID 488949).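 Note: 50 nM MPP8 with 50 nM peptide preformed then compounds added for 30 min; AlphaScreen signal from MPP8 chromodomain bound to biotinylated H3K9me3 peptide; top concentration of the series differs between compounds; % is set by controls: 0 for no effect and ±100 for the full control effect; nearly all actives have a fitted effect of over 55% in size.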 Summed up:
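50 nM MPP8 + 50 nM b-H3K9me3 peptide, PBS pH 7.4/0.01% Tween-20, 30 min RT; + cpd 30 min RT; + AlphaScreen donor/Ni-chelate acceptor beads 10 ug/mL final, 30 min dark; luminescence read.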

For assay [14], the target named is Thyrotropin receptor (Homo sapiens) (UniProt P16473). As to the kind of experiment: qHTS Assay for Antagonists of the Thyroid Stimulating Hormone Receptor (AID 488980). Note: series mostly up to about 58 µM; 0% is about no effect. The essentials: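 Readout is cAMP by HTRF competition between cellular cAMP and cAMP-d2 for a cryptate-labelled antibody. Antagonism was assessed in TSHR-transfected HEK293 cells stimulated with 4 nM TSH (EC80, final) in the presence of RO 20-1724.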

Assay [15] addresses Thyrotropin-releasing hormone receptor (Homo sapiens) (UniProt P34981). Description: qHTS for Small Molecule Agonists and Allosteric Enhancers of Human TRH Receptor: Validation Screen for Agonists (AID 493127;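 active = calcium activation more than 3 SD above the typical response in the agonist read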;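 note: intracellular calcium rise by fluo-8 fluorescence before TRH EC20 addition; 0% is about no effect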). The settings on record: TRH receptor agonist cell assay; at 2 µM; stronger effect = higher value. Summed up:
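TRHR-expressing cells were plated overnight in serum-containing medium, then loaded with fluo-8 calcium dye at room temperature for 30 min–1.5 h. After a 10 s baseline, compound was pin-transferred and calcium fluorescence (ex 480/em 530) read kinetically for agonist response.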

In assay [16] the target is Galactokinase (Homo sapiens) (UniProt P51570). As to the kind of experiment: qHTS Validation Assay for Inhibitors of Human Galactokinase (GALK) (AID 493189). Note: 0% is about no effect. Summed up:
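5 nM GALK / 100 uM galactose / 35 uM ATP, 20 mM HEPES pH8.0, 5 mM MgCl2, 60 mM NaCl, 1 mM DTT, 0.01% BSA (final). RT 1 h; Kinase-Glo Plus luminescence.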

A short description of assay [17]: Validation screen for small molecules that induce DNA re-replication in SW480 colon adenocarcinoma cells (AID 504364). Note: 0% is about no effect. The essentials:
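SW480 cells seeded at 250 per well were exposed to compound or DMSO for 48 hr at 37 C, 5% CO2, then stained with Hoechst for 40 min. DNA content per nucleus was imaged (405 nm ex, 500-530 nm em).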

Assay [18] deals with Zika virus NS2B-NS3 protease. Description: Primary screen GU AMC qHTS for Zika virus inhibitors (AID 1347154).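 Note: 0% = no-inhibitor control and -100% = no-enzyme control; nearly all actives have a fitted effect of over 70% in size.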 The essentials: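 Unlinked Zika NS2B hydrophilic domain/NS3 protease domain noncovalent complex (25 nM final) in 10 mM Tris-HCl pH 8.0, 0.01% Tween 20, with AMC peptide substrate. Fluorescence (ex 340, em 450 nm) change over 15 min, room temperature; percent inhibition fitted to 4-parameter Hill equation.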

Assay [19] in a line: Primary qHTS for small molecule stabilizers of the endoplasmic reticulum resident proteome: Secreted ER Calcium Modulated Protein (SERCaMP) assay (AID 1508630). Note: % is set by controls: 0 for no effect and ±100 for the full control effect. The essentials: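 GLuc-SERCaMP-expressing SH-SY5Y cells, pretreated 16 h with compound, are challenged with thapsigargin to empty ER calcium stores; after 4 h, coelenterazine is added directly to the medium and luminescence is imaged.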

Inconclusive results are not listed. The source made the active and inactive calls. Unless noted, calls come from the whole dose curve; as a rule, active = well fitted curve in the direction sought with a large enough effect; inconclusive = small, poorly fitted or top-dose-only effect, or another doubt; inactive = no such curve, though single readings can be large; an effect the other way counts as inactive or inconclusive.

Chain of ATP-dependent DNA helicase Q1 (Homo sapiens) (P46063 whole entry, looked up): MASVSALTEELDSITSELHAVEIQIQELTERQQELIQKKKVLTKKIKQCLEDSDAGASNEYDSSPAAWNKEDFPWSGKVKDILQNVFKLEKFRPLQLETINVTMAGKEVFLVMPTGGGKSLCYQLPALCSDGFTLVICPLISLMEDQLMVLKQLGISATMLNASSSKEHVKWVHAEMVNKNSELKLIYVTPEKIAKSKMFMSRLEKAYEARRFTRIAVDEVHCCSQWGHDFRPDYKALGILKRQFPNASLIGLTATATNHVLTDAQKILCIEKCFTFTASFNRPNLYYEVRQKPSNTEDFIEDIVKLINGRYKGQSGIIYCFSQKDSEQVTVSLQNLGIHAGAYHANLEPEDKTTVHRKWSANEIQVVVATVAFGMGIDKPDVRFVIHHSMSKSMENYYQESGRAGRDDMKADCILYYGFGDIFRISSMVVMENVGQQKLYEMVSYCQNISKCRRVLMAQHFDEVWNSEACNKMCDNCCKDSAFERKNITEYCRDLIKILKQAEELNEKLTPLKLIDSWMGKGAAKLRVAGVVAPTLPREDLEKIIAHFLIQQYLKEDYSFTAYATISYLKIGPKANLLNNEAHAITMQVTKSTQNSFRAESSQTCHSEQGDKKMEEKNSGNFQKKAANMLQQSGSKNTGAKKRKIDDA
Chain of Thyrotropin receptor (Homo sapiens) (P16473 whole entry, looked up): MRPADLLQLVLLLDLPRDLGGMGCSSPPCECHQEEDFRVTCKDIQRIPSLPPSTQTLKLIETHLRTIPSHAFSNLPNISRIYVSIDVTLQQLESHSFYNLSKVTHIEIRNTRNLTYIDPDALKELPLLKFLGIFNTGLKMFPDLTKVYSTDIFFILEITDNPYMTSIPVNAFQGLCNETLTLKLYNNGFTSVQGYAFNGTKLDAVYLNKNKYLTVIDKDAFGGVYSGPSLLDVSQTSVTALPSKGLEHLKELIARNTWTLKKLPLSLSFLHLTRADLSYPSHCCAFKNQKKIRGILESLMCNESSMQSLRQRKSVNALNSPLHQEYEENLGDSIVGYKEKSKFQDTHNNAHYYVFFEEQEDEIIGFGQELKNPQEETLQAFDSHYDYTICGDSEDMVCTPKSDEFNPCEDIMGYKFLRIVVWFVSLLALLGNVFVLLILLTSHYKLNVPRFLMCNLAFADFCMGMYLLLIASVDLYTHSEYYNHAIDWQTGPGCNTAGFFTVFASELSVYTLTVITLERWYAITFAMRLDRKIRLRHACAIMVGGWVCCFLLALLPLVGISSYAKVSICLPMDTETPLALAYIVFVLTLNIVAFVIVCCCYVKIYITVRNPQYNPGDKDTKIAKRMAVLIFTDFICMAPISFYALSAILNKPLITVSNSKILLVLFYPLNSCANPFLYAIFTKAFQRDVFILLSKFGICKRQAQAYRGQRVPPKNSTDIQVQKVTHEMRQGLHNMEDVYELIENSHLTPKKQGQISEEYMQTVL
Chain of DNA repair nuclease/redox regulator APEX1 (Homo sapiens) (P27695 whole entry, looked up): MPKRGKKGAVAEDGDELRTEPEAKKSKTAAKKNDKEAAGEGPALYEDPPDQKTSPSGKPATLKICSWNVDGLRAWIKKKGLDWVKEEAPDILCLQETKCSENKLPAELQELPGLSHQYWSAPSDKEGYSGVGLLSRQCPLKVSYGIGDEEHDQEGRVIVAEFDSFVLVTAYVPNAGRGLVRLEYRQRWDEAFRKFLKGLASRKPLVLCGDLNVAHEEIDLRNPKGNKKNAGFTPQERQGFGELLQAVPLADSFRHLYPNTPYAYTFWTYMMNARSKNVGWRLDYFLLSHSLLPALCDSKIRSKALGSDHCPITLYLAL
Chain of Thyrotropin-releasing hormone receptor (Homo sapiens) (P34981 whole entry, looked up): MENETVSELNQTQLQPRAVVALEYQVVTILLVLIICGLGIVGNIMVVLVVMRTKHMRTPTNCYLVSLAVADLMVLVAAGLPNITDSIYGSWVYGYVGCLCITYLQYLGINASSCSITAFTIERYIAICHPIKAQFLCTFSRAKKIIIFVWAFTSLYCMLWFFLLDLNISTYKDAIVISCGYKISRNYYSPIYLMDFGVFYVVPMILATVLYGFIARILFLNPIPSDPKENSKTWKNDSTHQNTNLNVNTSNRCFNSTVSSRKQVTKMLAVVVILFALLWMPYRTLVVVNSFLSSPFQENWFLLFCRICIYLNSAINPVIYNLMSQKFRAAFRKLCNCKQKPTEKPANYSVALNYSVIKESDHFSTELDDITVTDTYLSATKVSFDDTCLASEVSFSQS
Chain of M-phase phosphoprotein 8 (Homo sapiens) (Q99549 whole entry, looked up): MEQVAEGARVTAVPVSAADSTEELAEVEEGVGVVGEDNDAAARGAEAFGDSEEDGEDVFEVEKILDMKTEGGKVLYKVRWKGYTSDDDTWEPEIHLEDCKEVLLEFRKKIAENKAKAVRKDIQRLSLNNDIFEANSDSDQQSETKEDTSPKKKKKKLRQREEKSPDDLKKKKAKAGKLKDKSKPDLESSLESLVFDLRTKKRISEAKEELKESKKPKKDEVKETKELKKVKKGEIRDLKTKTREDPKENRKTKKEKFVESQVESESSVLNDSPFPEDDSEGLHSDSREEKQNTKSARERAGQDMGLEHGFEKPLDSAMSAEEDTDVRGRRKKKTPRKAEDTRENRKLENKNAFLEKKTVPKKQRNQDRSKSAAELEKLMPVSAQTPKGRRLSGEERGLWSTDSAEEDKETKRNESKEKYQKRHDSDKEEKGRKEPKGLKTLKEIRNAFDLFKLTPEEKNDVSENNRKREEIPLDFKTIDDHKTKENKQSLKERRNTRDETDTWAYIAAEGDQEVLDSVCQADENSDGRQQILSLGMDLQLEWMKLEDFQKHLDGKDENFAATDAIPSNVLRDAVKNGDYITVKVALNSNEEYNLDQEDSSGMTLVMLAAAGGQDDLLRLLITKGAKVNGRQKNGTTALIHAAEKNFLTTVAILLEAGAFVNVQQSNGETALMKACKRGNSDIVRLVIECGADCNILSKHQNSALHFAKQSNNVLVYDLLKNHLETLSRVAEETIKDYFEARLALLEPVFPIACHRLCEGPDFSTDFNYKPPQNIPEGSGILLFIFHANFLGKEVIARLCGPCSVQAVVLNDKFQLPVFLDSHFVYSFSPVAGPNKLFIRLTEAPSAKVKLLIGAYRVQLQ
Chain of Galactokinase (Homo sapiens) (P51570 whole entry, looked up): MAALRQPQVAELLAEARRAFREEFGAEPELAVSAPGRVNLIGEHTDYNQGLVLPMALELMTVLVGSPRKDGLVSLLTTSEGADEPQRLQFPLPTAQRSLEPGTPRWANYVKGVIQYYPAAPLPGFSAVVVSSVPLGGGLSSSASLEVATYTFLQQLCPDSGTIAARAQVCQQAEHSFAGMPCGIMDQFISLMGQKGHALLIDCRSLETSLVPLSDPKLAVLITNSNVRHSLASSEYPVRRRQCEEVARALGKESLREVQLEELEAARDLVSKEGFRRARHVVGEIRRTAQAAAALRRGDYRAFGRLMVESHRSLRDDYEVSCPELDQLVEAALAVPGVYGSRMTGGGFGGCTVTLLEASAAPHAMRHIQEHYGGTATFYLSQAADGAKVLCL

On to `Cn1cnc2c(NC3CCCC3)ncnc21`, for which the max response in [1] was -21%. Further, the Potency result in assay [2], in assay [3], in assay [4], in [5], in [6] and in [7] was “inactive” each time. The Potency result in assay [8], in assay [9], in assay [10], in assay [11], in assay [12] and in assay [13] was “inactive” throughout. For the same compound, the Potency result in [18] and in [19] was “inactive” each time. Also, the compound was classed as inactive in assay [14], in assay [16] and in assay [17]. For the same compound, in [15], the activation was 0.875% (inactive).

Values taken from PubChem BioAssay (NCATS).
